Source: PubChem BioAssay (National Center for Advancing Translational Sciences (NCATS))
Compounds with a hit are over-represented: about 6.2% of the library has one in this group of screens.
KB-V1 MDR tox: qHTS assay for MDR1-selective chemotherapeutics: Primary screen using the drug-selected MDR subline cells KB-V1. KB-V1 MDR cells viability, CellTiter-Glo, 72 h. 400,000 tested, 3.4% active. AID 1347076, 2019. Potency, µM (titrated, usually from 46.1 µM), hits mostly cytotoxic; further: nearly all actives have a fitted effect of over 60% in size
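Following 72 h at 37 degrees C with compound, KB-V1 cell viability was read by CellTiter-Glo luminescence, medium being phenol-red-free DMEM plus 10% FBS; concentration-response parameters came from normalized, curve-fitted qHTS data.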
HT1080 IDH1KD tx: qHTS for induction of synthetic lethality in tumor cells producing 2HG: qHTS for the HT-1080-IDH1KD cell line; HT-1080 IDH1 knockdown viability, ATP luminescence, 48 h; Potency, µM (series often up to 46.1 µM), usual class: cytotoxic; 360,000 tested, 2% active; AID 686971, 2013
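Cytotoxicity counter-line: IDH1KD HT-1080, 48 h, CellTiter-Glo. Curves classed by r2, magnitude and activity.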
ATXN viability: Viability Counterscreen for Primary qHTS for Inhibitors of ATXN expression | S2 cells (HEK-293 line with an ATXN2-luciferase reporter) viability, CellTiter-Fluor protease fluorescence, 24 h | Potency, µM (doses to about 56.7 µM), most hits filed as cytotoxic | 400,000 tested, 0.49% active; further: nearly all actives have a fitted effect of over 40% in size
HT1080NT lethal: qHTS for induction of synthetic lethality in tumor cells producing 2HG: qHTS for the HT-1080-NT fibrosarcoma cell line; HT-1080-NT fibrosarcoma viability, CellTiter-Glo ATP luminescence, 48 h; Potency, µM (doses to about 46.1 µM), most hits filed as cytotoxic; AID 686970, 2013; 360,000 tested, 1.6% active;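 further: NT is the 2HG producing partner of a matched IDH1 knockdown line; nearly all actives have a fitted effect of over 55% in size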
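HT-1080-NT fibrosarcoma cells (2HG-overproducing), 750 cells/well in RPMI with 5% FBS, dosed after 2 h and incubated 48 h at 37C. CellTiter-Glo luminescence normalized to DMSO and no-cell wells; concentration-response curves fitted and classed.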
ATXN2 expr inh: Primary qHTS for Inhibitors of ATXN expression. AID 1745845, 2022. HEK-293 ATXN2-luciferase reporter, luminescence, 24 h. 360,000 tested, 0.72% active. Potency, µM (top dose mostly 57 µM), usual class: inhibitors; further: nearly all actives have a fitted effect of over 55% in size
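qHTS (up to 57 uM final) was run with 24 h compound exposure of reporter cells at 37 °C. Each well was multiplexed: SteadyGlo luminescence measured ATXN2-luciferase expression after a fluorogenic Gly-Phe-AFC viability readout (25 uM final).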
KB-3-1 tox: qHTS assay for MDR1-selective chemotherapeutics: Primary screen using the parental adenocarcinoma cell KB-3-1 | KB-3-1 viability, CellTiter-Glo ATP luminescence, 72 h | Potency, µM (titrated, usually from 46.1 µM), actives largely listed as cytotoxic | 400,000 tested, 1.4% active | AID 1347075, 2019; further: nearly all actives have a fitted effect of over 60% in size
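72 h, 37 °C compound treatment of KB-3-1 parental cells; CellTiter-Glo added, 10 min, luminescence read. Data corrected against DMSO-only plates and normalized before curve fitting.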
Of the large screens only hits and unclear results are named; the others gave an inactive call. The call rests on the fitted dose curve; in most records, active means well fitted curve in the direction sought with a large enough effect; inconclusive means small, poorly fitted or top-dose-only effect, or another doubt; inactive means no such curve, though single readings can be large; an effect the other way counts as inactive or inconclusive.

CCOC(=O)c1c(-c2cccs2)csc1NC(=O)COC(=O)c1c(C)noc1C	KB-V1 MDR tox 21µM
Cc1ccccc1/C=C/c1nc2ccccc2c(=O)n1CCc1ccccc1	KB-V1 MDR tox 2.6µM (no result: ATXN viability)
COc1cc(OC)c(OC)cc1/C=C/c1nc2cc3ccccc3cc2c(=O)n1-c1ccccc1Br	none (no result: HT1080 IDH1KD tx, ATXN viability, HT1080NT lethal, ATXN2 expr inh)
CSCCC(c1nc2ccccc2[nH]1)n1c(C)nc2ccccc21 (centres undefined)	ATXN viability inconclusive
COc1ccc(OC)c(-c2cc(-c3cccnc3)nc(N)c2C#N)c1	KB-V1 MDR tox 2.6µM, HT1080 IDH1KD tx 1.5µM, HT1080NT lethal 1.8µM, KB-3-1 tox 2.1µM
Cc1ccc(N2C(=O)CC(Sc3nc(C)cc(C)n3)C2=O)cc1 (centres undefined)	KB-V1 MDR tox inconclusive, HT1080 IDH1KD tx inconclusive, HT1080NT lethal inconclusive, KB-3-1 tox inconclusive (no result: ATXN2 expr inh)
Cc1ccc(C)c(N2CCN(C(=O)c3ccc(CS(=O)(=O)c4ccccc4C)o3)CC2)c1	KB-V1 MDR tox inconclusive, HT1080 IDH1KD tx 10µM, ATXN viability inconclusive, HT1080NT lethal inconclusive, KB-3-1 tox inconclusive
N#Cc1cc2cc(Cl)ccc2[nH]c1=O	KB-3-1 tox 4.6µM
CC(=O)Nc1sc(NC(=O)c2ccc(Cl)cc2)nc1-c1cccs1	ATXN viability inconclusive
CCn1c(COc2cccc(C)c2)nnc1SCC(=O)Nc1cccc(C(=O)OC)c1	none
Cn1c(=O)c(/C=C/c2ccccc2)nc2ccccc21	KB-V1 MDR tox 15µM, KB-3-1 tox inconclusive
CN(C)CCCNc1ncnc2ccc(-c3ccc4c(c3)OCO4)cc12	none (no result: HT1080 IDH1KD tx, ATXN viability, HT1080NT lethal, ATXN2 expr inh)
CCN(C(=O)c1cccs1)c1nnc(-c2ccncc2)s1	KB-V1 MDR tox 18µM, HT1080NT lethal inconclusive
CC(=O)Oc1ccc(-c2ccc(C(=O)OCC(=O)N(C)CC(=O)Nc3ccccc3Cl)cc2)cc1	HT1080 IDH1KD tx inconclusive, HT1080NT lethal 18µM
CN1Cc2cc(C(=O)N3CCC(C4CCNCC4)CC3)ccc2NC(CC(=O)O)C1=O (centres undefined)	none (no result: KB-V1 MDR tox, HT1080 IDH1KD tx, HT1080NT lethal, KB-3-1 tox)
COc1cccc(C2=CC(c3ccccc3)n3nnnc3N2)c1 (centres undefined)	KB-V1 MDR tox 6.51µM, HT1080 IDH1KD tx inconclusive, HT1080NT lethal 7.94µM, KB-3-1 tox inconclusive
O=C(c1ccco1)N(CCC(c1ccccc1)c1ccco1)Cc1ccco1 (centres undefined)	KB-V1 MDR tox 13µM, ATXN viability inconclusive
CC1(C)Cc2c(c(-c3ccco3)nc3sc4c(NCCN5CCOCC5)ncnc4c23)CO1	HT1080 IDH1KD tx 16µM, HT1080NT lethal 23µM, ATXN2 expr inh inconclusive
COc1ccc(/C=C2/CC/C(=C\c3ccc(OC)c(OC)c3OC)C2=O)c(OC)c1OC	KB-V1 MDR tox 2.06µM
COc1ccc(C=C2SC(=S)NC2=O)c(OC)c1OC	KB-V1 MDR tox 14.6µM, HT1080 IDH1KD tx inconclusive, ATXN viability inconclusive, KB-3-1 tox inconclusive
C=C1C(=O)OC2C=C(CO)C3OC3C3OC3(C)CC(OC(=O)/C(=C/C)COC(C)=O)C12 (centres undefined)	HT1080 IDH1KD tx 5.2µM, ATXN2 expr inh inconclusive, KB-3-1 tox inconclusive (no result: ATXN viability)
CN(CC(=O)Nc1c(Cl)cccc1Cl)C(=O)c1cc2ccccc2cc1O	none
Cc1ccc(-c2cc(=O)c3cc(C)ccc3[nH]2)cc1	KB-V1 MDR tox inconclusive, HT1080 IDH1KD tx 21µM, HT1080NT lethal inconclusive, KB-3-1 tox 9.2µM
CN1CCN(C(=O)C2CCC(CNS(=O)(=O)c3cccc4cccnc34)CC2)CC1 (centres undefined)	none
O=C(NC(=S)Nc1ccccc1N1CCCC1)c1ccc(-c2cccc([N+](=O)[O-])c2)o1	KB-V1 MDR tox 16.4µM, HT1080 IDH1KD tx inconclusive, HT1080NT lethal inconclusive, KB-3-1 tox inconclusive
